Assay results taken from PubChem BioAssay AID1851 (National Center for Advancing Translational Sciences (NCATS), 2009).
The campaign covered roughly 16,000 compounds. About 5,700 (36%) were called active. Roughly 24% stayed inconclusive and do not appear here. The list shows a part of the results. A number with no mark means an inactive call. Calls come from the whole dose curve; as a rule, active = well fitted curve in the direction sought with a large enough effect; inconclusive = small, poorly fitted or top-dose-only effect, or effect the other way; inactive = no such curve, though single readings can be large or run the other way.

target: Cytochrome P450 1A2 (Homo sapiens) (UniProt P05177); experiment: Cytochrome panel assay with activity outcomes; details: recombinant CYP, pro-luciferin dealkylation, luminescence, p450-cyp1a2; series mostly up to 57.1 µM
% is set by controls: 0 for no effect and ±100 for the full control effect.

Chain of Cytochrome P450 1A2 (Homo sapiens) (P05177 whole entry, looked up): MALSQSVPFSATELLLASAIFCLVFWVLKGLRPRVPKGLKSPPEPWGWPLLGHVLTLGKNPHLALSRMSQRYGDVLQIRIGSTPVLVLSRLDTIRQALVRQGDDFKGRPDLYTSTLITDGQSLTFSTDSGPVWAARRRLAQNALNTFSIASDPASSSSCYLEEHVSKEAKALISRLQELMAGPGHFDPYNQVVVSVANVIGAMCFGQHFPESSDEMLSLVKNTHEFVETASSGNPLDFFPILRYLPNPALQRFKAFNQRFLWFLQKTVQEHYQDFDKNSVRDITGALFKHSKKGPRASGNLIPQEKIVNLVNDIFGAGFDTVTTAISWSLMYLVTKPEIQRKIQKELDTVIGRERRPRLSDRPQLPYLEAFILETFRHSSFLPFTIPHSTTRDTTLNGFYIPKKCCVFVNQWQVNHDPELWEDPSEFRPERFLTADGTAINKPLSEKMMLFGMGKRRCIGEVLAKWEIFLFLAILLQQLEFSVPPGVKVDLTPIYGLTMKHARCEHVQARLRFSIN

SMILES	AC50	activity, negative = inhibition
Cc1ccc(C)c(NC(=O)C2(C)CC3c4ccccc4C2c2ccccc23)c1 (configuration not stated)	inactive	–
CN(C)c1ncc2nc(-c3ccc(F)cc3)c(=O)n(C)c2n1	1.58 µM (active)	–
C=C(C)[C@H]1CC=C(C)/C(=N/NC(=O)CNc2ccccc2OC)C1	15.8 µM (active)	–
CCCCN1C(=O)CN(CCc2ccccc2)C(=O)C1c1ccc(OC)cc1 (configuration not stated)	inactive	–
O=C(c1cc(-c2ccncc2)nc2ccccc12)N1CCN(c2ccc(N3CCOCC3)nn2)CC1	inactive	–
O=[N+]([O-])c1ccc(N2CCN(Cc3ccccc3)CC2)c(S(=O)(=O)N2CCOCC2)c1	inactive	–
CCNC(=S)NNC(=O)c1cc(CC(C)C)nc2ccccc12	inactive	–
N#C/C(=C\NC(=S)c1ccncc1)c1nc2ccccc2s1	3.16 µM (active)	–
CC(C)=CCC/C(C)=C/CO/N=C1/C[C@@H](O)[C@@H](O)[C@@H]2[C@@H]3C(=O)N(C[C@@H]4CCCO4)C(=O)[C@H]3CC[C@H]12	–	-0.0642% [at 11.4 µM]
CC1(C)S[C@@H]2[C@H](NC(=O)C(N)c3ccccc3)C(=O)N2[C@H]1C(=O)O (some centres not stated)	inactive	–
CC(C)n1cc(/C=C2/SC(=O)N(CC(=O)Nc3ccc4c(c3)OCO4)C2=O)c2ccccc21	inactive	–
CCOC(=O)N1CCN(C(=O)CSCc2ccc(Cl)cc2)CC1	6.31 µM (active)	–
COc1ccc(Oc2ncc3nc(-c4cccs4)c(=O)n(Cc4cccc(OC)c4)c3n2)cc1	inactive	–
COc1ccc(-c2cc3ccccc3n2CC(O)CNCCO)cc1 (configuration not stated)	inactive	–
Cc1ccc(NC(=O)Nc2ncccc2C)cc1	3.55 µM (active)	–
O=C(Nc1cccc2[nH]ncc12)c1ccc(F)cc1	7.08 µM (active)	–
CCc1ccccc1NC(=O)c1ccc(F)c(S(=O)(=O)N2CCC(C(N)=O)CC2)c1	inactive	–
COc1ccc(Oc2ncc3ncc(=O)n(C4CC4)c3n2)cc1	5.01 µM (active)	–
CCn1c2ccccc2c2cnc(N=CN(C)C)c(C#N)c21	1.41 µM (active)	–
N#CN(CC(N)=O)c1nc(N2CCCCC2)nc(N2CCCCC2)n1	2 µM (active)	–
CC(C)C(NC(=O)C1CCCCC1)C(=O)NCc1ccccn1 (configuration not stated)	inactive	–
COc1ccc(C(=O)N2CCC3(CCCN(CC(C)C)C3)CC2)cc1	inactive	–

SMILES	AC50	activity, negative = inhibition
CCN(c1ccccc1)S(=O)(=O)c1ccc(NC(=S)NC(=O)c2ccc(Br)o2)cc1	inactive	–
CCCCNN	–	-6.54% [at 2.29 µM]
CN(C)C(CNC(=O)NC1CCCCC1)c1cccnc1 (configuration not stated)	inactive	–
CCOC(=O)c1c(NC(=O)Nc2ccccc2)sc(C)c1C	3.55 µM (active)	–
COc1cc(C)c(Br)cc1S(=O)(=O)NCc1ccccc1	10 µM (active)	–
O=S(=O)(c1cnccc1N1CCN(CCO)CC1)N1CCCC1	–	-8.25% [at 2.29 µM]
CC1(C)C2([N+](=O)[O-])CN3CC1([N+](=O)[O-])CN(C2)C31CCCC1	inactive	–
COc1ccccc1-c1nccc(NCc2cnc(C)cn2)n1	12.6 µM (active)	–
CCCOC(=O)c1ccc(NC(=O)c2cn(CC)c3nc(C)ccc3c2=O)cc1	inactive	–
CCOC(=O)N1CCC(NC(=O)c2cc(S(=O)(=O)N3CCCC3)cn2C)CC1	inactive	–
CCC(Sc1nc(C)cc(=O)[nH]1)C(=O)Nc1nc2c(s1)CCCC2 (configuration not stated)	12.6 µM (active)	–
C#CCCCO/N=C1/C[C@@H](O)[C@@H](O)[C@@H]2[C@@H]3C(=O)N(C4CCCCC4)C(=O)[C@H]3CC[C@@H]12	–	1.04% [at 11.4 µM]
CCCNC(=O)OC[C@@H]1O[C@H](CCO/N=C(\C)CCN2CCCc3nc(C)c(C)cc32)C=C[C@@H]1Oc1ccc(OC)cc1	–	0.587% [at 11.4 µM]
CCC1=C(C)CN(C(=O)NCCc2ccc(S(=O)(=O)NC(=O)NC3CCC(C)CC3)cc2)C1=O (configuration not stated)	inactive	–
C[C@@H](O)[C@H]1C(=O)N2C(C(=O)O)=C(S[C@@H]3CN[C@H](C(=O)N(C)C)C3)[C@H](C)[C@H]12	–	-7.27% [at 25.6 µM]
CN(C)C(=O)c1ccc(-c2cncnc2NCCc2cnc[nH]2)cc1	12.6 µM (active)	–
Cc1cc2nnc(SCC(=O)OC(C)C)n2c2ccccc12	14.1 µM (active)	–
CCC1=NN(C(=O)CCc2ccccc2)C(O)(C(F)(F)F)C1 (configuration not stated)	11.2 µM (active)	–
CO[C@H]1COC(=O)[C@@H](Cc2ccccc2)NC(=O)[C@@H](C)COC(=O)CCC[C@@H]1C	–	-3.47% [at 11.4 µM]
CCOC(=O)C(Sc1ncnc2c1sc1nc(N3CCOCC3)c3c(c12)CCCC3)c1ccccc1 (configuration not stated)	inactive	–
Cc1ccc(S(=O)(=O)N[C@H]2COC(=O)C/C=C\[C@@H](C)[C@H](NS(=O)(=O)c3ccc(C)cc3)COC(=O)C/C=C\[C@H]2C)cc1	–	-0.94% [at 11.4 µM]
COc1ccc(COC(=O)N/N=C2/C[C@@H](O)[C@@H](O)[C@@H]3[C@@H]4C(=O)N(c5cccc(Oc6ccccc6)c5)C(=O)[C@H]4CC[C@H]23)cc1	–	3.29% [at 11.4 µM]

SMILES	AC50	activity, negative = inhibition
Cn1c(=O)c(-c2cccc(C#N)c2)nc2cnc(Oc3ccccc3)nc21	1.58 µM (active)	–
CCOc1c(OC(C)=O)ccc(/C=C/c2ccc3cccc(OC(C)=O)c3n2)c1[N+](=O)[O-]	4.47 µM (active)	–
COc1c(N2CCN(C(=S)Nc3ccc(F)cc3)C(C)C2)c(F)cc2c(=O)c(C(=O)O)cn(C3CC3)c12 (configuration not stated)	inactive	–
CC(C)N=C(Nc1ccc(Cl)cc1)c1cccnc1	inactive	–
COC(=O)[C@@H]1CC[C@H](C)[C@@H](c2ccc(C)cc2)N1C(=O)c1ccc(/C=N\OC[C@@H](C)[C@H](OCc2ccccc2)C(C)C)cc1	–	-8.55% [at 11.4 µM]
CC(C)Cc1ccc([C@H](C)C(=O)O)cc1	inactive	–
CC(NC(=O)CN1CCCC1)C12CC3CC(CC(C3)C1)C2 (configuration not stated)	inactive	–
COc1cccc(NC(=O)Cc2c(C(=O)O)[nH]c3ccccc23)c1	inactive	–
Cc1nc(/N=C(\N)Nc2ccccc2)nc2ccccc12	5.01 µM (active)	–
Cc1cc(=O)oc(C)c1C(=O)NCCCN1CCN(c2ccc(F)cc2)CC1	inactive	–
O=C(O)[C@@H](S)[C@H](S)C(=O)O	–	-20.1% [at 11.4 µM]
COc1cc(COc2cc(N)c(Cl)cc2C(=O)CCC2CCN(CCNS(C)(=O)=O)CC2)cc(OC)c1	inactive	–
COc1ccccc1-c1nccc(NCc2cccc(C)c2)n1	0.631 µM (active)	–
O=C(Cc1ccccc1[N+](=O)[O-])NCc1ccccc1Cl	inactive	–
C=C(C)COc1ccc2c(c1)CCC1C2CC[C@]2(C)C(=O)/C(=N/O)CC12 (some centres not stated)	–	-13.8% [at 11.4 µM]
CC(CCc1ccccc1)NC(=O)/C=C/c1ccccc1 (configuration not stated)	12.6 µM (active)	–
CN(C)c1ccc(-c2cncnc2NCCc2cnc[nH]2)cc1	1.26 µM (active)	–
Cc1cccc(NS(=O)(=O)c2c(C)n[nH]c2C)c1	inactive	–
COc1ccccc1CNc1ncncc1-c1ccc2c(c1)OCO2	0.158 µM (active)	–
CCN(CC)CCOc1ccc(/C(=C(\Cl)c2ccccc2)c2ccccc2)cc1	12.6 µM (active)	–
CC1=CC=CN2CC(O)CN=C12 (configuration not stated)	inactive	–
Cc1cccc(C(=O)c2ccccc2C(=O)O)c1O	inactive	–

SMILES	AC50	activity, negative = inhibition
CN(c1ccc(C(=O)NC2CC3CCC2C3)cc1)S(C)(=O)=O (configuration not stated)	inactive	–
c1ccc2c(Nc3ccncc3)nc(-c3ccc4c(c3)OCO4)nc2c1	1.26 µM (active)	–
C#CCSc1nncn1C(=O)/C=C/c1ccccc1	15.8 µM (active)	–
Cc1ccc(-c2cccc(OC(=O)c3ccccc3F)c2)cc1	1.26 µM (active)	–
O=c1c(-c2ccc(F)c(F)c2)nc2cncnc2n1C1CC1	0.1 µM (active)	–
O=C(O)CCC(=O)c1ccc2ccc3cccc4ccc1c2c34	1.26 µM (active)	–
COc1ccccc1CC(=O)Nc1cc2oc3ccccc3c2cc1OC	1 µM (active)	–
COc1cccc(Nc2ncc3nc(C)c(=O)n(Cc4cccs4)c3n2)c1	2.51 µM (active)	–
N#Cc1cc(N)ccc1Sc1ccc(Cl)cc1	1.78 µM (active)	–
Clc1cccc2c1CN(C1=NCCN1)C2	0.398 µM (active)	–
O=C(Nc1cccc(F)c1)/C(=C\c1ccco1)NC(=O)c1cccs1	4.47 µM (active)	–
Nc1ccc(N2CCN(C(=O)c3ccco3)CC2)cc1	inactive	–
Cc1c(C=NCCOCc2ccccc2)cnn1C	17.8 µM (active)	–
Cc1cc(C)c(S(=O)(=O)N2CCCCC2)c(C)c1N(C)S(=O)(=O)c1ccccc1	inactive	–
COC(=O)C(CCSC)NC(=O)c1cccc([N+](=O)[O-])c1 (configuration not stated)	inactive	–
CC1=NN(c2ccccc2)C(=O)[C@@H]1N=Nc1ccc(S(N)(=O)=O)cc1	1.26 µM (active)	–
CNC(=O)c1sc(-c2cccnc2)nc1C	14.1 µM (active)	–
CCC(=S)/C=C1\Sc2ccccc2N1CCCS(=O)(=O)O	inactive	–
O=C(O)CCCSc1ccccc1	–	-11.7% [at 11.4 µM]
Cc1c(Br)c([N+](=O)[O-])nn1CC(=O)NCc1ccccn1	inactive	–
CN(C)c1ccc(-c2nc(N(C)C)c3ccccc3n2)cc1	0.251 µM (active)	–
